Target: Hexose transporter 1 (Plasmodium falciparum) (UniProt O97467)
Assay: ST_JUDE_LEISH: Cytotoxicity at 2uM final concentration against transgenic Leishmania Mexicana promastigotes LmPfHT that are glucose transport deficient and complemented with the Plasmodium falciparum hexose transporter. Activity is measured by DNA content using SYBR green in vitro
Assay type: functional

Question: Which inhibition does the source give for `CC1(C)N=C(N)N=C(N)N1c1ccc(I)cc1` here?
Answer: The inhibition was 5.57%.

Question: Which inhibition does the source give for `N#Cc1ccc(-c2ccc(C(=O)NCCCCN3CCC(c4cn(CCCO)c5ccccc45)CC3)cc2)cc1` here?
Answer: The inhibition was 1.61%.

Question: With `C=CCn1c(SCC(=O)Nc2cc(Cl)ccc2Cl)nc2sc(C)cc2c1=O` as the compound, how does the inhibition read?
Answer: Its inhibition is 0.95%.

Question: How did the inhibition turn out when `Cc1nnc2c(NC(=O)NC3CCCC3)cc3cc(-c4ccc(CN5CCN(C)CC5)cc4)ccc3n12` was run?
Answer: Its inhibition is 4.95%.

Question: With `CC(=O)Nc1ccc(C(=O)Nc2ccc(-c3csc(-c4nc5ccccc5[nH]4)c3)cc2)cn1` as the compound, how does the inhibition read?
Answer: The inhibition was 1.57%.

Question: With `CN(C)[C@@H]1C(O)=C(C(N)=O)C(=O)[C@@]2(O)C(O)=C3C(=O)c4c(O)ccc(C#Cc5ccccn5)c4C[C@H]3C[C@@H]12` as the compound, how does the inhibition read?
Answer: The inhibition was -0.62%.

Question: How did the inhibition turn out when `Cc1ncc([N+](=O)[O-])n1CCOC(=O)NC(NCC1COc2ccccc2O1)C(Cl)(Cl)Cl` (stereo not given) was run?
Answer: Its inhibition is 2.63%.

Question: Which inhibition does the source give for `CCN1CCN(c2cc(C)c3cc(NC(=O)c4ccc(N(CC)CC)cc4)ccc3n2)CC1` here?
Answer: The inhibition was 2.18%.

Question: With `Nc1ccc(-c2nc3cc(Oc4ccc5[nH]c(-c6ccc(N)cc6)nc5c4)ccc3[nH]2)cc1` as the compound, how does the inhibition read?
Answer: Its inhibition is 0.6%.

Question: Which inhibition does the source give for `Cc1nc(C)c(-c2ccc(C(=O)c3ccccc3)cc2)c(O)c1Br` here?
Answer: The inhibition was 5.49%.

Question: `CC1CN(Cc2ccc(-c3ccc(-c4nc5ccccc5[nH]4)cc3)cc2)CC(C)O1` (stereo not given) was tested. Which inhibition did it give?
Answer: Its inhibition is 6.82%.

Question: How did the inhibition turn out when `O=C(N[C@H]1CCN(Cc2ccc(OC3CCN(Cc4ccccc4)CC3)c(Br)c2)C1)c1ccc(Cl)c(Cl)c1` was run?
Answer: Its inhibition is 2.97%.

Question: With `COc1cccc(NC(=O)Nc2ccc(Nc3nc(C)cc(N4CCCC4)n3)cc2)c1` as the compound, how does the inhibition read?
Answer: Its inhibition is 1.07%.

Question: For `CC(C)c1ccc(NC(=O)Nc2ccc(CCNCCCc3ccccc3)cc2)cc1`, which inhibition is on record?
Answer: The inhibition was 0.01%.

Question: Which inhibition does the source give for `COc1ccc2[nH]ccc(=NN=Cc3ccc(N(C)C)cc3)c2c1` here?
Answer: The inhibition was 3.94%.

Question: Which inhibition does the source give for `Cc1cccnc1CNc1nccc2c(C)c(C)[nH]c12` here?
Answer: The inhibition was 2.33%.

Question: Which inhibition does the source give for `Cc1cccc2nc(-c3ccc(-c4ccc(CN5CCN(c6ccncc6)CC5)cc4)cc3)[nH]c12` here?
Answer: Its inhibition is 29.1%.

Question: For `N#Cc1ccc(N/C(=N\c2ccc(-c3ccccc3)cc2)NC2CCCc3ccccc32)c(O)c1` (stereo not given), which inhibition is on record?
Answer: The inhibition was 0.81%.

Question: `COc1cccc(CNC[C@@H](O)[C@H](Cc2ccccc2)NC(=O)c2cc(C(C)C)cc(N3CCCC3=O)c2)c1` was tested. Which inhibition did it give?
Answer: Its inhibition is 0.91%.

Question: With `CO/C(=C\C=C\c1cc2cc(Cl)c(Cl)cc2[nH]1)C(=O)NCCCN1CCN(c2ccncc2)CC1` as the compound, how does the inhibition read?
Answer: Its inhibition is 3.18%.

Question: `COc1ccccc1CCNc1nccc(N[C@@H](Cc2ccccc2)C(=O)NCc2cccs2)n1` was tested. Which inhibition did it give?
Answer: Its inhibition is 1.77%.

Question: With `O=C(N[C@@H](Cc1ccccc1)[C@H](O)CNC1CCc2ccccc2C1)c1cc(C2CCCC2)cc(N2CCCC2=O)c1` (stereo not given in full) as the compound, how does the inhibition read?
Answer: Its inhibition is 2.21%.

Question: `O=C(Nc1ccc([N+](=O)[O-])cc1)c1nn(-c2ccccc2)cc1/N=C/c1cccc(O)c1` was tested. Which inhibition did it give?
Answer: Its inhibition is -1.47%.

Question: `O=c1cc(NCCCNCc2scc3c(Cl)cc(C(F)(F)F)nc23)[nH]c2ccccc12` was tested. Which inhibition did it give?
Answer: Its inhibition is 2.43%.

Question: `O=C(N[C@@H](CC1CCCCC1)C(=O)NCCc1ccc(Cl)c(Cl)c1)c1ccc(O)c(-c2ccc(Cl)c(Cl)c2)c1` was tested. Which inhibition did it give?
Answer: The inhibition was 0.3%.

Question: With `O=C(/C=C/c1ccc(Cl)c(Cl)c1)NCCCCCN1CCC(NC(=O)c2ccc([N+](=O)[O-])cc2)CC1` as the compound, how does the inhibition read?
Answer: The inhibition was 9.99%.

Question: How did the inhibition turn out when `C=C[C@H]1CN(CCCCCCC)CC[C@H]1CC(=O)Nc1cnnc2ccc(OC)cc12` was run?
Answer: The inhibition was 0.25%.

Question: With `CCCN(CCC)C(C)CCC(C)Nc1c2ccc(Cl)cc2nc2ccc(OC)cc12` (stereo not given) as the compound, how does the inhibition read?
Answer: The inhibition was 2.78%.

Question: Which inhibition does the source give for `O=[N+]([O-])c1ccc(Nc2nc(NCc3ccccc3)nc(N/N=C/c3ccccc3[N+](=O)[O-])n2)cc1` here?
Answer: The inhibition was -0.41%.

Question: `O=C(NCCOc1ccccc1)[C@H](Cc1ccccc1)Nc1ccnc(NCC2CCCCC2)n1` was tested. Which inhibition did it give?
Answer: The inhibition was 1.21%.

Question: For `CCc1cc2c3c(N)nc(N)nc3ccc2n1C(C)CC` (stereo not given), which inhibition is on record?
Answer: Its inhibition is 86.6%.

Question: For `c1ccc(-c2cc3cccc(-c4nc5cnccc5[nH]4)c3o2)cc1`, which inhibition is on record?
Answer: The inhibition was 11.5%.

Question: Which inhibition does the source give for `CC(=O)Nc1cccc(CN(Cc2ccc(-c3ccc(CNCc4cccnc4)cn3)cc2)C(=O)Cc2cccnc2)c1` here?
Answer: The inhibition was 10.7%.

Question: Which inhibition does the source give for `C=CCOC(=O)N1CCC(CNCc2ccc(-c3ccc(-c4nc5cc(C(F)(F)F)ccc5[nH]4)cc3)cc2)C1` (stereo not given) here?
Answer: Its inhibition is -0.38%.

Question: `CC(=O)Nc1nc(C(=O)Nc2ccc(-c3ccc(-c4nc5ccccc5[nH]4)cc3)cc2)cs1` was tested. Which inhibition did it give?
Answer: Its inhibition is 2.54%.

Question: How did the inhibition turn out when `CC(=O)Nc1ccc(CN(Cc2cccc(OC(C)(C)C)c2)Cc2ccc3c(c2)OCCO3)cc1` was run?
Answer: Its inhibition is 2.67%.

Question: For `CCc1nc2nc(C)cc(Nc3ccc(F)c(Cl)c3)n2n1`, which inhibition is on record?
Answer: The inhibition was -3.69%.

Question: `CCOc1cc(C(=O)NCc2ccc(Cl)c(Cl)c2)ccc1-c1nc2cc(Cl)ccc2[nH]1` was tested. Which inhibition did it give?
Answer: The inhibition was 2.33%.

Question: Which inhibition does the source give for `O=C(/C=C/c1ccc(Cl)c(Cl)c1)NCCCCCN1CCC(NC(=O)Nc2ccc(Cl)cc2Cl)CC1` here?
Answer: The inhibition was -0.77%.

Question: How did the inhibition turn out when `CCCN(CCC)CCCNc1ccc(C(=O)Nc2ccc(OCC)cc2)cc1[N+](=O)[O-]` was run?
Answer: Its inhibition is 19.4%.
